Assay outcomes (PubChem BioAssay)
L major viab – Leishmania major promastigote growth inhibition, primary screen | Leishmania major promastigotes, resazurin fluorescence viability | inhibition, % at 10 µM | hit rate 9% among 200,000 | AID 1063, 2008; in the data active means inhibition above about 50%;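 further: promastigotes grown with compound for 44 hours at 28 °C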
WT yeast gro inh – growth inhibition of WT strain, primary screen, mitochondrial fusion inhibitor project, WT and mutant strains, chemical genetic | mitochondrial fusion phenotypic screen | inhibition, % at 10 µM | hit rate 2.1% among 190,000 | AID 1362, 2008; in the data active means inhibition above about 58%; tested in S. cerevisiae
KCC2 mod – KCC2 cotransporter modulators, thallium flux, primary screen, cell-based, HEK293 KCC2, FluoZin-2 fluorescence, MLSMR; B-score of Tl+ flux slope (higher = more flux/activation; lower = inhibition) at 10 µM; hit rate 2.2% among 190,000; KCC2 cells, thallium flux FluoZin-2 fluorescence; Solute carrier family 12 member 5 (Homo sapiens), Q9H2X9; AID 1456, 2008;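 active means thallium flux slope and its plate-corrected score both differing from the plate sample mean at a set confidence after two filtering rounds, in either direction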;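 further: slope of fluorescence scaled to starting intensity during 10 to 20 s after thallium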
ROMK mod – ROMK potassium channel modulators, primary screen, cell-based, thallium flux, MLSMR library | Tet-inducible ROMK, thallium flux fluorescence; actives lie on both sides | B-score at 10 µM | hit rate 2% among 130,000;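 active means signal ratio slope over the read window, or its plate-corrected B-score, at least 3 SD from the plate mean, either direction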;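 further: B-score of the F/F0 ratio slope over 7 to 12 s after thallium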
Target sequence (P48048 whole entry, looked up): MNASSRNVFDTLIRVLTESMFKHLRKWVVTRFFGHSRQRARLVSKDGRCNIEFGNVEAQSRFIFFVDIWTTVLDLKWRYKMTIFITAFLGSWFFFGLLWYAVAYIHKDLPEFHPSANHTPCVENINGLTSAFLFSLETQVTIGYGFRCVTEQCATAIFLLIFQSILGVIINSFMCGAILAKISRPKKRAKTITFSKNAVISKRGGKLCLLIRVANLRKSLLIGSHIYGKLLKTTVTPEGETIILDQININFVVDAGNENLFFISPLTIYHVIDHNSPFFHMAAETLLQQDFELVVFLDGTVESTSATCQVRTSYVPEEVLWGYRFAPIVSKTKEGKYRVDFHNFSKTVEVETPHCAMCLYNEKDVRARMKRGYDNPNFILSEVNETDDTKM
Calpain2 inh – inhibitors of pig calpain II, primary screen, biochemical, fluorogenic peptide substrate, 1536-well; hit rate 0.37% among 220,000; inhibition, % at 16 µM; purified calpain II, 30 min;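 active means inhibition above about 50%, limit read from the data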
ROMK retest – ROMK channel modulator hit retest, confirmation, cell-based, thallium flux, duplicate, resupplied hits; shares compounds with ROMK mod; fluorescence ratio; hits give low values; normalized thallium flux (F/F0 slope) at 10 µM; hit rate 54% among 3,000; AID 1917, 2009;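 active means Flux at 10 µM at least 3 SD below or above vehicle control mean in one or both replicates; inconclusive means no clear call, values can overlap the other calls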
Large screens that a line does not name were inactive (follow-up assays come after a bar, where shown). An excerpt weighted towards active compounds, which were near 12% of everything screened.

O=C(CSc1nc2c(sc3ccccc32)c(=O)n1CCCN1CCCC1)NCc1ccccc1	L major viab 99, ROMK mod -3.5 | ROMK retest 0.06
Cc1cc(C)cc(NC(=O)c2snc3c(=O)[nH]cnc23)c1	none
CC(Oc1ccc(Cl)cc1Cl)C(=O)OCn1nnc2ccccc2c1=O (centres undefined)	ROMK mod 3.69 | ROMK retest inactive
CC(C)(C)C1=CC(=O)C(=O)C(C(C)(C)C)=C1	ROMK mod -2.27 | ROMK retest 0.0576
O=c1cc(-c2ccc(O)cc2)oc2ccc(O)cc12	ROMK mod 2.47 | ROMK retest inactive
CC(C)c1cccc(C(C)C)c1NC(=S)Nc1cccc(Cl)c1	none (no result: L major viab, WT yeast gro inh, ROMK mod)
CCOC(=O)NC(=O)COC(=O)c1cccc2ccccc12	none
Cc1cc(C)cc(OCc2ccc(C(=O)N3N=C(C(F)F)CC3(O)C(F)F)o2)c1 (centres undefined)	ROMK mod 3.01 | ROMK retest inactive
CCCCNS(=O)(=O)c1ccc(S(=O)(=O)N2CCC3(CC2)OCCO3)cc1	none
COc1ccc(C(=O)Nc2ccc(SC(F)F)cc2)cc1	none
CC(=O)Nc1ccc(NC(=O)C(C)OC(=O)CCC(=O)c2ccc(F)cc2)cc1 (centres undefined)	none
Cc1c(Cl)cccc1NC(=O)CSC(N)=O	ROMK mod -2.6 | ROMK retest inactive
CCn1cc(C(=O)O)c(=O)c2cnc(N3CCN(C(=S)NC(=O)c4ccc(Br)cc4)CC3)nc21	none (no result: L major viab, WT yeast gro inh)
COc1ccc(-n2c(SCC(=O)Nc3ccc([N+](=O)[O-])cc3OC)nc3ccccc32)cc1	none
O=C(NCc1ccccc1)N1CCC(n2cnc3cc(F)ccc32)CC1	none (no result: ROMK mod) | ROMK retest 0.069
C/C(=N\NC(=O)c1ccc(Cl)c(S(=O)(=O)Nc2ccccc2Cl)c1)c1ccncc1	none (no result: ROMK mod)
CCCCNC(=O)c1ccc2c(OCC)n(CCCC)nc2c1	none (no result: ROMK mod)
Cc1nn(Cc2ccccc2Cl)c2sc(C(=O)NC(C)(C)C)cc12	none (no result: ROMK mod)
CCc1ccc(C(=O)COC(=O)CNC(=O)c2ccc(N3C(=O)c4ccccc4C3=O)cc2)cc1	none (no result: ROMK mod)
CCOC(=O)C1=C(C)NC(SC)=C(C#N)C1CC(C)C (centres undefined)	ROMK mod 2.5 (no result: L major viab, WT yeast gro inh) | ROMK retest inactive
Clc1nc(Nc2ccc(N3CCOCC3)cc2)c2ccccc2n1	none
CC(=O)c1ccccc1OCCOc1ncnc2sccc12	none
O=C(/C=C/c1ccc([N+](=O)[O-])cc1)NCCSc1ccccc1	Calpain2 inh 57 (no result: KCC2 mod, ROMK mod) | ROMK retest inconclusive
O=c1[nH]c(=O)n(-c2ccccc2)c2c1C(C(F)(F)F)(C(F)(F)F)N=C(CCC1CCCCC1)N2	L major viab 54.8, ROMK mod -3.44 | ROMK retest 0.0617
CC(C)CC1(C)N=C(c2ccccc2)C(=S)N1 (centres undefined)	ROMK mod -3.18 | ROMK retest 0.0566
C=CC[n+]1c(-c2ccccc2)csc1NC(C)(C)C	none
O=S(=O)(CC12C3C4C5C1C2C(Br)(C43)C51OCCO1)c1ccccc1 (centres undefined)	none
COc1cc([N+](=O)[O-])cc(/C=N/NC(=O)CSc2nnc(-c3ccccc3)n2C)c1O	none (no result: L major viab, WT yeast gro inh)
Clc1ccc(-n2nnnc2-c2ccno2)cc1	none (no result: L major viab, WT yeast gro inh, ROMK mod)
Cc1cc(C)nc(N/N=C/c2ccccc2)n1	none
Cc1cccn2c(CNCCCOc3cccnc3)c(C(=O)N3CCOCC3)nc12	none
O=C(Nc1cccnc1)c1cc(-c2ccc(Br)cc2)on1	none (no result: ROMK mod)
O=C(Nc1ccc(Cl)cc1)N1CCCN(Cc2ccc(F)cc2)C1	L major viab 92.3, ROMK mod -2.74 (no result: WT yeast gro inh) | ROMK retest 0.0565
CCc1ccc(-c2cc(C(=O)N/N=C/c3ccco3)[nH]n2)cc1	ROMK mod -3.19 | ROMK retest 0.0628
CCOC(=O)C1=C(C)N=C2SC(C(=O)OC)=CC(=O)N2C1c1ccc(OC)cc1 (centres undefined)	WT yeast gro inh 84, ROMK mod -4.5 | ROMK retest 0.054
CC1=CC(C)(C)N(C(=O)CNC2CCCCC2)c2cc(C)ccc21	ROMK mod -7.1 | ROMK retest 0.051
Cc1nc(C)c2c(=O)cc(-c3ccccc3)[nH]c2n1	ROMK mod 1.22 | ROMK retest inactive
CN(Cc1cccs1)C(=O)/C=C/c1ccccc1[N+](=O)[O-]	none (no result: KCC2 mod)
O=C(CCn1c(=O)oc2ccccc21)N1CCN(C(c2ccccc2)c2ccccc2)CC1	ROMK mod -2.84 (no result: KCC2 mod) | ROMK retest 0.0589
CCOC(=O)C1C(c2ccc([N+](=O)[O-])cc2)C2C(=O)NN=C2CC1(C)O (centres undefined)	none (no result: L major viab, WT yeast gro inh)
CC(=O)c1ccc(N2CCN(C(=O)c3cc4c(-c5ccccc5F)nn(C)c4s3)CC2)cc1	none (no result: KCC2 mod, ROMK mod) | ROMK retest 0.062
CC(=O)OCC(OC(C)=O)C(OC(C)=O)C(OC(C)=O)C(=O)Nc1ccc(C)cc1 (centres undefined)	none (no result: ROMK mod) | ROMK retest inactive
CC(=O)Nc1sc(N/N=C/c2ccccc2)nc1-c1ccc(C)cc1	none (no result: L major viab, WT yeast gro inh, ROMK mod) | ROMK retest inactive
COC(=O)CNC(=O)C(C)NC(=O)CNC(=O)OCc1ccccc1 (centres undefined)	none (no result: ROMK mod) | ROMK retest inactive
CCN(CC)c1ccc(C=N/C(C#N)=C(\N)C#N)cc1	none (no result: KCC2 mod, ROMK mod) | ROMK retest inconclusive
CCN1/C(=C/c2ccc3ccccc3[n+]2CC)C=Cc2ccccc21	L major viab 101, WT yeast gro inh 83, ROMK mod -4.7 | ROMK retest 0.038
COC(=O)CSc1nc(C)cc(C(F)(F)F)c1C#N	none (no result: ROMK mod) | ROMK retest inactive
COCCN(CCOC)C(=S)Nc1cc(S(=O)(=O)N(C)C)ccc1C	ROMK mod 4.33 | ROMK retest inactive
CCOc1ccccc1C1C(C#N)=C(N)Oc2cc(N)ccc21 (centres undefined)	ROMK mod -4.2 | ROMK retest 0.0531
O=C(COc1ccc([N+](=O)[O-])cc1)NC(C(=O)O)C(O)c1cccc([N+](=O)[O-])c1 (centres undefined)	none (no result: KCC2 mod)
Cc1cccc(-n2c(C)cc(C=C3C(=O)c4ccccc4C3=O)c2C)c1	none (no result: ROMK mod) | ROMK retest 0.036
CCOC(=O)c1ccc(-n2c(O)c(/C=N/NC(=O)C3COc4ccccc4O3)c3ccccc3c2=O)cc1 (centres undefined)	none (no result: ROMK mod) | ROMK retest 0.046
Brc1ccc2c(c1)CNc1c(ncnc1N1CCOCC1)O2	none (no result: ROMK mod) | ROMK retest inactive
O=[N+]([O-])c1cc(-c2ncccn2)c([N+](=O)[O-])s1	none | ROMK retest 0.0605
OCC(Cc1ccccc1)Nc1c2ccccc2nc2ccccc12 (centres undefined)	ROMK mod -6.36 | ROMK retest 0.0412
O=c1[nH]c2ccccc2nc1/C=C(\O)c1cccs1	ROMK mod -2.53 | ROMK retest 0.0455
O=C(NCc1ccccc1)NC1(C(=O)N2CCOCC2)CCCCC1	none (no result: KCC2 mod, ROMK mod)
Clc1ccc(OCCn2ccnc2)c2ccccc12	L major viab 96.3, ROMK mod -3.22 (no result: KCC2 mod) | ROMK retest inconclusive
CCOC(=O)Cc1csc(NC(=O)Nc2cccc(Cl)c2)n1	none
